PubChem BioAssay AID1159577 (Broad Institute, 2015)
The campaign covered roughly 1,300 compounds. About 240 (18%) were called active. Roughly 8% stayed inconclusive and do not appear here. Not all results are given here. Entries with a potency or affinity are not part of this list. Values without a mark were called inactive. The rule behind the calls is not given here.

Test: HepG2 cell cytotoxicity, dose response, cytotoxicity control, cherry-picked samples (AID 1159577);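 note: 0% = neutral control wells and -100% = positive control wells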
Conditions: HepG2 cytotoxicity counterscreen, plate reader; series mostly up to 19.5 µM; activity change, negative = cytotoxicity: at the top concentration

Point of comparison: CCC(=O)N1CC2(C1)CN(Cc1ccc(Cl)cc1)[C@@H](CO)c1[nH]c3cc(OC)ccc3c12, “activity change, negative = cytotoxicity” value -17.8%. Against it:
- O=C(c1ccccc1F)N1CC(=O)N2[C@H](CO)[C@H](c3ccc(-c4cccnc4)cc3)[C@H]2C1 — higher, -9.99%
- C[C@@H]1CN([C@@H](C)CO)C(=O)c2cccc(NC(=O)c3nc4ccccc4s3)c2O[C@H]1CN(C)C(=O)Nc1ccc(C(F)(F)F)cc1 — higher, 28%
- CCCNC(=O)N1[C@H](C#N)[C@H](c2ccc(-c3cccnc3)cc2)[C@H]1CO — higher, 15.7%
- COc1ccc2c3c([nH]c2c1)[C@@H](CO)N(Cc1ccccc1)CC31CCN(C(=O)c2cccnc2)CC1 — higher, 1%
- CO[C@H]1CN(C)C(=O)c2cc(NC(C)=O)ccc2OC[C@H](C)N(Cc2ccncc2)C[C@@H]1C — higher, 9.85%
- N#Cc1ccc(-c2ccc(C3[C@@H]4CN(C(=O)C5CC5)C[C@H]3N4)cc2)cc1 (stereo partly drawn) — higher, 5.83%
- C[C@H]1CN([C@@H](C)CO)C(=O)c2ccccc2-c2ccccc2CO[C@@H]1CN(C)C(=O)Nc1ccc(-c2ccccc2)cc1 — higher, -2.44%
- COc1ccc2c3c([nH]c2c1)[C@@H](CO)N(Cc1ccccc1F)CC31CCN(C(=O)C2CCOCC2)CC1 — higher, -8.2%
- Cc1ccccc1S(=O)(=O)N(C)C[C@@H]1OCc2ccccc2-c2c(n(C)c3ccccc23)C(=O)N([C@@H](C)CO)C[C@@H]1C — higher, -1.58%
- COCC(=O)N1CC2(C1)CN(Cc1ccccc1F)[C@H](CO)c1[nH]c3cc(OC)ccc3c12 — higher, 12.4%
- CN(C)CC(=O)Nc1ccc2c(c1)[C@@H]1C[C@H](CC(=O)N3CCOCC3)O[C@@H](CO)[C@@H]1O2 — higher, -0.683%
- N#Cc1ccc(-c2ccc([C@@H]3[C@@H]4CN(S(=O)(=O)Cc5ccccc5)C[C@H]3N4)cc2)cc1 — lower, -19.3%
- N#Cc1ccc(-c2ccc([C@@H]3[C@@H](CO)N4C(=O)CN(C(=O)C5CCC5)C[C@@H]34)cc2)cc1 — higher, 10.7%
- CCCC#Cc1ccc2c(c1)O[C@H](CN(C)C(=O)c1ccccc1F)[C@@H](C)CN([C@H](C)CO)S2(=O)=O — higher, 16%
- C/C=C/c1ccc2c(c1)[C@@H]1[C@@H](CCN1S(=O)(=O)c1ccccc1C)[C@H](CO)N2 — higher, 0.386%
- COc1cccc(CNC(=O)c2cc3c(c(-c4cccc(-c5ccncc5)c4)n2)[C@@H](CCO)N([S@](=O)C(C)(C)C)C3)c1 — higher, -14.9%
- C[C@H]1CN([C@@H](C)CO)S(=O)(=O)c2ccc(C#Cc3ccccc3F)cc2O[C@H]1CN(C)C(=O)c1ccc2c(c1)OCO2 — higher, 26.1%
- CCCNC(=O)c1cc2c(c(-c3cccc(-c4cc5ccccc5o4)c3)n1)[C@H](CCO)N(C(=O)NC(C)C)C2 — higher, 26.5%
- O=C(c1ccccc1F)N1CC(=O)N2[C@H](C1)[C@@H](c1ccc(-c3ccc(F)cc3)cc1)[C@@H]2CO — higher, -5.85%
- C/C=C/c1ccc([C@H]2[C@@H](CO)N(CC3CCCC3)C23CN(C(=O)CC2CC2)C3)cc1 — higher, -13.4%
- COc1ccccc1-c1ccc([C@@H]2[C@@H](C#N)N[C@@H]2CO)cc1 — higher, 1.31%
- Cc1ccccc1S(=O)(=O)N1C[C@@H]2N[C@H](C1)C2c1ccc(-c2ccc(C#N)cc2)cc1 (stereo partly drawn) — higher, -10.4%
- COc1cccc(CN2[C@@H]3CNC[C@H]2[C@H]3c2ccc(-c3ccccc3OC)cc2)c1 — higher, -3.18%
- CCCC(=O)N1CCC2(CC1)CN(Cc1cccnc1)[C@@H](CO)c1[nH]c3cc(OC)ccc3c12 — higher, 19.9%
- CCC(=O)N1CC2(C1)CN(S(=O)(=O)c1ccccc1)[C@@H](CO)c1[nH]c3cc(OC)ccc3c12 — higher, 23.6%
- COc1ccc(S(=O)(=O)Nc2ccc3c(c2)CC(=O)N([C@H](C)CO)C[C@H](C)[C@H](CN(C)S(=O)(=O)c2ccc(C)cc2)O3)cc1 — higher, 5.57%
- O=C(Nc1ccc(C(F)(F)F)cc1)N1C[C@@H]2N[C@H](C1)C2c1ccc(-c2cccnc2)cc1 (stereo partly drawn) — higher, 23.2%
- COc1cccc(-c2ccc(C3[C@@H]4CN(C(=O)C5CC5)C[C@H]3N4)cc2)c1 (stereo partly drawn) — higher, -2.61%
- COc1ccc(-c2ccc(C3[C@H]4CNC[C@@H]3N4C(=O)Nc3ccc(C(F)(F)F)cc3)cc2)cc1 (stereo partly drawn) — higher, 7.31%
- O=C(c1cnccn1)N1CC(=O)N2[C@@H](CO)[C@@H](c3ccc(C#CCc4ccccc4)cc3)[C@@H]2C1 — higher, 5.35%
- CCC(=O)N1CC2(C1)CN(Cc1cc(F)ccc1F)[C@H](CO)c1[nH]c3cc(OC)ccc3c12 — higher, -5.03%
- CC(C)(C)[S@@](=O)N1Cc2cc(C(=O)N3CCc4ccccc4C3)nc(-c3cccc(-c4ccncc4)c3)c2[C@H]1CCO — higher, 14%
- C[C@H]1CN([C@@H](C)CO)C(=O)CCCn2nncc2CO[C@H]1CN(C)C(=O)Nc1ccc(N2CCCCC2)cc1 — higher, 4.08%
- C[C@@H]1CN([C@H](C)CO)C(=O)c2cc(/C=C/c3ccccc3)cnc2O[C@H]1CN(C)C(=O)NC1CCCCC1 — higher, -16.2%
- CN(C)CC#Cc1ccc([C@@H]2[C@H](CO)N3C(=O)CN(C(=O)Cc4cccnc4)C[C@@H]23)cc1 — higher, -5.53%
- COCC(=O)Nc1ccc2c(c1)C(=O)N(C)C[C@H](OC)[C@H](C)CN(Cc1cccc(F)c1)[C@@H](C)CO2 — higher, 6.07%
- C[C@@H]1CN([C@H](C)CO)C(=O)c2cccc(NC(=O)c3nc4ccccc4s3)c2O[C@H]1CN(C)C(=O)Nc1ccc(C(F)(F)F)cc1 — higher, 24.7%
- CCCNC(=O)N1CCC2(CC1)CN(Cc1ccc(F)cc1)[C@@H](CO)c1[nH]c3cc(OC)ccc3c12 — higher, 12%
- CO[C@@H]1CN(C)C(=O)c2ccc(NC(=O)c3nc4ccccc4s3)cc2OC[C@@H](C)N(Cc2ccccc2)C[C@H]1C — higher, 19.9%
- COc1ccc(-c2ccc(C3[C@H]4CNC[C@@H]3N4S(=O)(=O)c3cccc(OC)c3)cc2)cc1 (stereo partly drawn) — higher, 5.57%
- CCC(=O)N1CC2(C1)CN(Cc1cccc(Cl)c1)[C@H](CO)c1[nH]c3cc(OC)ccc3c12 — higher, -13%
- C[C@@H]1CN([C@H](C)CO)C(=O)c2cccc(NS(=O)(=O)c3cccs3)c2O[C@H]1CN(C)Cc1ccc(C(F)(F)F)cc1 — higher, 0.28%
- COc1ccc(C#Cc2ccc3c(c2)O[C@H](CN(C)C(=O)Nc2cccc(OC)c2)[C@H](C)CN([C@@H](C)CO)S3(=O)=O)cc1 — higher, 4.51%
- CC(C)(C)[S@](=O)N1Cc2cc(C(=O)NC3CCC3)nc(-c3cccc(Br)c3)c2[C@@H]1CCO — higher, 15.7%
- COc1ccc(S(=O)(=O)N(C)C[C@@H]2OCc3ccccc3-c3c(n(C)c4ccccc34)C(=O)N([C@@H](C)CO)C[C@@H]2C)cc1 — higher, 3.28%
- COc1ccc2c3c(n(C)c2c1)[C@H](CO)N(C(=O)c1cccc(F)c1)CC31CN(C(=O)c2cccc(F)c2)C1 — higher, 38.5%
- CO[C@@H]1CN(C)C(=O)c2ccc(NC(=O)c3cc(C)on3)cc2OC[C@@H](C)N(S(=O)(=O)c2cccc(C)c2)C[C@H]1C — higher, -12.2%
- CCC(=O)N1CCC2(CC1)CN(Cc1cccc(OC)c1)[C@@H](CO)c1[nH]c3cc(OC)ccc3c12 — lower, -21.1%
- C[C@@H]1CN([C@H](C)CO)C(=O)c2c(c3ccccc3n2C)-c2ccccc2CO[C@@H]1CN(C)C(=O)c1cc(Cl)cc(Cl)c1 — higher, 1.08%
- COc1ccc(CN2C[C@H](C)[C@@H](OC)CN(C)C(=O)c3cc(NC(=O)c4nc5ccccc5s4)ccc3OC[C@@H]2C)cc1 — higher, -2.87%
- CCCNC(=O)Nc1ccc2c(c1)C(=O)N(C)C[C@H](OC)[C@@H](C)CN(C(=O)C1CCOCC1)[C@@H](C)CO2 — higher, 0.908%
- C/C=C/c1ccc2c(c1)[C@H]1[C@H](CCN1S(=O)(=O)c1cccc(F)c1)[C@@H](CO)N2 — lower, -18.7%
- C/C=C/c1ccc2c(c1)[C@H]1[C@H](CCN1C(=O)c1ccc3c(c1)OCO3)[C@H](CO)N2 — higher, 17.9%
- C[C@@H]1CN([C@@H](C)CO)S(=O)(=O)c2ccc(/C=C/c3ccccc3)cc2O[C@H]1CN(C)C(=O)c1ccc2c(c1)OCO2 — higher, -5.77%
- C/C=C/c1ccc(C2[C@H]3CNC[C@@H]2N3Cc2cc(F)ccc2F)cc1 (stereo partly drawn) — higher, -9.53%
- C[C@@H]1CN([C@@H](C)CO)C(=O)c2cc(NC(=O)Nc3ccccc3)ccc2O[C@@H]1CN(C)C(=O)Nc1cccc2ccccc12 — higher, 0.484%
- COc1ccc2c3c([nH]c2c1)[C@@H](CO)N(Cc1ccccc1Cl)CC31CCN(C(=O)C2CC2)CC1 — higher, 5.31%
- C/C=C/c1ccc2c(c1)[C@H]1[C@H](CCN1S(=O)(=O)c1ccccc1C)[C@@H](CO)N2 — higher, 2.08%
- CO[C@@H]1CN(C)C(=O)c2cc(NC(C)=O)ccc2OC[C@@H](C)N(C(=O)Cc2cccnc2)C[C@H]1C — higher, -3.07%
- O=C(C[C@H]1C[C@@H]2c3cc(NC(=O)Nc4ccccc4)ccc3O[C@@H]2[C@H](CO)O1)NCc1ccccc1 — lower, -19.7%
- CCCN1[C@H](CO)[C@H](c2ccc(C3=CCCC3)cc2)[C@H]1CN(C(C)=O)C1CCCC1 — higher, 4.65%
- CCC(=O)N1[C@H](CO)[C@H](c2ccccc2)[C@@H]1CN(CC)C(=O)c1cccc(F)c1 — higher, 6.38%
- C[C@@H]1CN([C@H](C)CO)S(=O)(=O)c2ccc(C3=CCCCC3)cc2O[C@H]1CN(C)C(=O)Cc1ccncc1 — higher, 18%
- CN(C)CC(=O)N1[C@H](CO)[C@H](c2ccc(-c3cccc(C(=O)N(C)C)c3)cc2)[C@@H]1C#N — higher, 9.58%

With CS(=O)(=O)N1[C@H](C#N)[C@H](c2ccccc2-c2ccccc2)[C@H]1CO the “activity change, negative = cytotoxicity” value was -3.69% [at 18 µM].

Point of comparison: CS(=O)(=O)N1[C@H](C#N)[C@H](c2ccccc2-c2ccc(F)cc2)[C@H]1CO, “activity change, negative = cytotoxicity” value 0.806% [at 21 µM]. Against it:
- Cc1ccc(S(=O)(=O)N(C)C[C@H]2Oc3ccc(NC(=O)c4ccncc4)cc3C(=O)N([C@@H](C)CO)C[C@@H]2C)cc1 — lower, 0.724% [at 21 µM]
- Cc1ccc(S(=O)(=O)N(C)C[C@@H]2OCc3ccccc3-c3c(n(C)c4ccccc34)C(=O)N([C@H](C)CO)C[C@@H]2C)cc1 — lower, -6.32% [at 21 µM]
- N#Cc1ccc(-c2ccc([C@@H]3[C@@H]4CN(Cc5cocn5)C[C@H]3N4)cc2)cc1 — lower, -18.2% [at 21 µM]
- COc1ccccc1CN1C[C@@H]2N[C@H](C1)C2c1ccc(-c2ccncc2)cc1 (stereo partly drawn) — lower, -9.04% [at 21 µM]
- N#C[C@@H]1[C@H](c2ccccc2C2=CCCCC2)[C@@H](CO)N1C(=O)c1cccc(F)c1 — lower, -10.4% [at 21 µM]
- COc1cc(CN2[C@@H]3CNC[C@H]2C3c2ccc(-c3ccccc3)cc2)cc(OC)c1 (stereo partly drawn) — lower, -27.9% [at 21 µM]
